Consider 40 molecules from PubChem BioAssay (NCI).

Compounds without any hit were thinned out: in the full panel of roughly 79,000, 15% have a hit. Values without a mark were called inactive. Activity calls are given as the source filed them. No stated cut-off is given here; in the data, active means growth inhibition above about 70%; inactive means the rest.

A short description of one experiment: NCI Yeast Anticancer Drug Screen. Data for the rad50 strain (AID 155).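 Further: 0% = growth of vehicle-only cultures of the same strain.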 To be noted: S. cerevisiae rad50 strain growth inhibition; at 50.0 µM; active compounds read high. In short, it runs like this: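 A DNA repair-deficient yeast mutant serves as the test organism; compound-induced growth inhibition is calculated against vehicle-treated cells.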
On to `CCOC(=O)/C=C(\CC(=O)OCC)C(=O)OCC`, for which the growth inhibition was 99.5% (active).

Regarding `Cc1cc(Cl)cc2c1NC(=O)C2(O)C(C)C(=O)c1ccc(Cl)cc1` (stereo not given), the growth inhibition was 99.4% (active).

For `C=CS(=O)(=O)c1ccc([N+](=O)[O-])cc1`, the growth inhibition is 99.7% (active).

For the molecule `Oc1cc(Br)ccc1/C=N/Nc1ccccn1`, the growth inhibition is -38.4%.

For `CC(C)C(CC(C)(C)C)OC(=O)Nc1cccc2ccccc12` (stereo not given), the growth inhibition is 13.1%.

Take `CC(=O)[O-].O=C(N/N=C/c1ccccc1[O-])c1ccccc1.[Zn+2]`: the growth inhibition is -2.05%.

Regarding `COc1cc(C2C(C(=O)Nc3ccc(Cl)c(Cl)c3)=C(C)NC(C)=C2C(=O)Nc2ccc(Cl)c(Cl)c2)ccc1O`, the growth inhibition is 91% (active).

For the molecule `[Ce+3].[Cl-].[O-]/N=C(\c1ccccc1)c1ccccn1.[O-]/N=C(\c1ccccc1)c1ccccn1.[O-]/N=C(\c1ccccc1)c1ccccn1`, the growth inhibition is 85.5% (active).

As for `CCCCCCCCN1C(=O)c2ccccc2S1(=O)=O`, the growth inhibition was 22.9%.

For the molecule `CC(=O)N(C1=C(Cl)C(=O)c2ccccc2C1=O)c1ccc(C)cc1`, the growth inhibition is 99.5% (active).

Turning to `COc1ccc(Cl)c(-c2cc(OC)c(N=N/C(=N/Nc3ccc([N+](=O)[O-])cc3)c3ccc([N+](=O)[O-])cc3)cc2Cl)c1`, the growth inhibition was 70.9% (active).

Turning to `CCOC(=O)CSC(=S)N1CCOCC1`, the growth inhibition was 37%.

For the molecule `CC1(C)COC(c2cccc(C(O)c3ccc(Cl)cc3)c2)=N1` (stereo not given), the growth inhibition was 47%.

Turning to `COc1ccc(/C=C/C(C(=O)O)C(=O)O)cc1`, the growth inhibition is 82.7% (active).

For `COc1ccc2c(Cc3ccc(O)cc3)cncc2c1O`, the growth inhibition is 8.65%.

`COC1=CC23C=CC1[C@@H](c1ccccc1)C2=C(C)C(=O)N3C(=O)NC1CCCCC1` (stereo not given in full): the growth inhibition was 71.1% (active).

In the case of `O=c1c2c3c(sc2nc2n1N=C(c1ccc(Br)cc1)CS2)CCCC3`, the growth inhibition was 21.2%.

Regarding `Cc1noc(NS(=O)(=O)c2ccc(N=Nc3cc(N=Nc4ccc(S(=O)(=O)Nc5onc(C)c5C)cc4)c4c(NC(=O)C(Cl)Cl)cccc4c3O)cc2)c1C` (tested in a mixture with another compound), the growth inhibition was 73% (active).

For the molecule `CC(=O)OC1=CC2(OC(C)=O)CC(C)(C)C1C1C(=O)C=CC(=O)C12` (stereo not given), the growth inhibition is 53.1%.

As to `COC1CCC(/C(C#N)=C/c2ccco2)CC1` (stereo not given), the growth inhibition is 61.7%.

With `CCN(CC)CCNc1cc(C)nc2c1ccc1c2ccc2c(NCCN(CC)CC)cc(C)nc21`, the growth inhibition is 62.3%.

Regarding `O=c1sc(=S)[nH]c2ccccc12`, the growth inhibition is 76.8% (active).

Take `Oc1c(Br)ccc2c(O)c(Br)ccc12`: the growth inhibition was 89.7% (active).

For the molecule `Nc1ccccc1CCc1ccccc1`, the growth inhibition is 96.9% (active).

Take `Cc1cc2c(cc1O)CC[C@@H]1[C@@H]2CC[C@]2(C)[C@@H](O)CC[C@@H]12`: the growth inhibition is 38.5%.

With `O=c1c2ccccc2sc2c([N+](=O)[O-])ccc(NCCNCCO)c12`, the growth inhibition is 87.2% (active).

With `NC(=S)NNc1c([N+](=O)[O-])cnn(-c2ccccc2)c1=O`, the growth inhibition was 3.85%.

With `COc1ccccc1NC(=O)c1ccccc1F`, the growth inhibition is -2.5%.

Turning to `COc1ccc(/C=C2\SC(=S)N(/C=C(/C#N)C(=O)c3ccc4ccccc4c3)C2=O)cc1OC`, the growth inhibition is 97.4% (active).

On to `COC(=O)C1(OC(=O)CCC(=O)O)C(=O)NC2=C1C(=O)c1ccccc1C2=O` (stereo not given), for which the growth inhibition is 75.8% (active).

On to `Cc1cc(=O)c2c(ccc3cc4ccccc4cc32)[nH]1`, for which the growth inhibition is 66.8%.

`CCc1nc(N)nc(N)c1-c1ccc(N(C)Cc2ccccc2)c([N+](=O)[O-])c1`: the growth inhibition was 8.55%.

Consider `O=C1CSC(c2ccccc2O)N1c1ccc(-n2c(-c3ccccc3)nc3ccccc3c2=O)cc1` (stereo not given), for which the growth inhibition is 67.3%.

Consider `O=C(C[P+](c1ccccc1)(c1ccccc1)c1ccccc1)c1ccc(Br)cc1`, for which the growth inhibition was 98.8% (active).

Consider `O=NN(CCCl)C(=O)Oc1ccc(OC(=O)N(CCCl)N=O)cc1`, for which the growth inhibition is 59.6%.

`Cc1cccc(C[N+](C)(C)CCCO)c1C`: the growth inhibition was -6.15%.

For `CC(C)NC(=O)OCCS(=O)c1c(Cl)c(Cl)nn1C` (stereo not given), the growth inhibition was 98.8% (active).

In the case of `COC1=CC(=O)[C@H]2CC(C)=CC[C@]2(C)C1=O`, the growth inhibition is 9.35%.

`Oc1ccc(O)c2c(O)c3ccccc3c(O)c12`: the growth inhibition was 76.7% (active).

Turning to `O=[N+]([O-])c1cc(Br)cc(Br)c1O`, the growth inhibition was 61.6%.

The next experiment can be described thus: NCI Yeast Anticancer Drug Screen. Data for the mec2-1 strain (AID 157). Conditions: S. cerevisiae mec2-1 strain, at 5.0 µM (retest, dose inferred, filed as 0.5), active compounds read high. In short, it runs like this:
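Each compound was tested on mec2-1 yeast, a strain altered in DNA damage repair or cell cycle control. Growth inhibition is reported relative to vehicle.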
`CCOC(=O)/C=C(\CC(=O)OCC)C(=O)OCC`: the growth inhibition was -1%.

In the case of `Cc1cc(Cl)cc2c1NC(=O)C2(O)C(C)C(=O)c1ccc(Cl)cc1` (stereo not given), the growth inhibition is -1%.

For the molecule `C=CS(=O)(=O)c1ccc([N+](=O)[O-])cc1`, the growth inhibition was -7%.

`Oc1cc(Br)ccc1/C=N/Nc1ccccn1`: the growth inhibition was -11%.

With `CC(C)C(CC(C)(C)C)OC(=O)Nc1cccc2ccccc12` (stereo not given), the growth inhibition is -1%.

Take `CC(=O)[O-].O=C(N/N=C/c1ccccc1[O-])c1ccccc1.[Zn+2]`: the growth inhibition is 6%.

Take `COc1cc(C2C(C(=O)Nc3ccc(Cl)c(Cl)c3)=C(C)NC(C)=C2C(=O)Nc2ccc(Cl)c(Cl)c2)ccc1O`: the growth inhibition was -4%.

With `[Ce+3].[Cl-].[O-]/N=C(\c1ccccc1)c1ccccn1.[O-]/N=C(\c1ccccc1)c1ccccn1.[O-]/N=C(\c1ccccc1)c1ccccn1`, the growth inhibition was 28%.

For `CCCCCCCCN1C(=O)c2ccccc2S1(=O)=O`, the growth inhibition is -4%.

For the molecule `CC(=O)N(C1=C(Cl)C(=O)c2ccccc2C1=O)c1ccc(C)cc1`, the growth inhibition is 100% (active).

Regarding `COc1ccc(Cl)c(-c2cc(OC)c(N=N/C(=N/Nc3ccc([N+](=O)[O-])cc3)c3ccc([N+](=O)[O-])cc3)cc2Cl)c1`, the growth inhibition was 98% (active).

For the molecule `CCOC(=O)CSC(=S)N1CCOCC1`, the growth inhibition is -2%.

Turning to `CC1(C)COC(c2cccc(C(O)c3ccc(Cl)cc3)c2)=N1` (stereo not given), the growth inhibition was -19%.

With `COc1ccc(/C=C/C(C(=O)O)C(=O)O)cc1`, the growth inhibition was -20%.

For the molecule `COc1ccc2c(Cc3ccc(O)cc3)cncc2c1O`, the growth inhibition was -8%.

Regarding `COC1=CC23C=CC1[C@@H](c1ccccc1)C2=C(C)C(=O)N3C(=O)NC1CCCCC1` (stereo not given in full), the growth inhibition was -4%.

`O=c1c2c3c(sc2nc2n1N=C(c1ccc(Br)cc1)CS2)CCCC3`: the growth inhibition is -3%.

`Cc1noc(NS(=O)(=O)c2ccc(N=Nc3cc(N=Nc4ccc(S(=O)(=O)Nc5onc(C)c5C)cc4)c4c(NC(=O)C(Cl)Cl)cccc4c3O)cc2)c1C` (tested in a mixture with another compound): the growth inhibition was 97% (active).

`CC(=O)OC1=CC2(OC(C)=O)CC(C)(C)C1C1C(=O)C=CC(=O)C12` (stereo not given): the growth inhibition is -8%.

On to `COC1CCC(/C(C#N)=C/c2ccco2)CC1` (stereo not given), for which the growth inhibition was -5%.

Regarding `CCN(CC)CCNc1cc(C)nc2c1ccc1c2ccc2c(NCCN(CC)CC)cc(C)nc21`, the growth inhibition is 18%.

`O=c1sc(=S)[nH]c2ccccc12`: the growth inhibition was 6%.

For `Oc1c(Br)ccc2c(O)c(Br)ccc12`, the growth inhibition is 51%.

Consider `Nc1ccccc1CCc1ccccc1`, for which the growth inhibition was 0%.

For the molecule `Cc1cc2c(cc1O)CC[C@@H]1[C@@H]2CC[C@]2(C)[C@@H](O)CC[C@@H]12`, the growth inhibition was -25%.

For the molecule `O=c1c2ccccc2sc2c([N+](=O)[O-])ccc(NCCNCCO)c12`, the growth inhibition is 35%.

With `NC(=S)NNc1c([N+](=O)[O-])cnn(-c2ccccc2)c1=O`, the growth inhibition was -28%.

As for `COc1ccccc1NC(=O)c1ccccc1F`, the growth inhibition is -47%.

Regarding `COc1ccc(/C=C2\SC(=S)N(/C=C(/C#N)C(=O)c3ccc4ccccc4c3)C2=O)cc1OC`, the growth inhibition is -18%.

Turning to `COC(=O)C1(OC(=O)CCC(=O)O)C(=O)NC2=C1C(=O)c1ccccc1C2=O` (stereo not given), the growth inhibition was 2%.

`Cc1cc(=O)c2c(ccc3cc4ccccc4cc32)[nH]1`: the growth inhibition is 0%.

Turning to `CCc1nc(N)nc(N)c1-c1ccc(N(C)Cc2ccccc2)c([N+](=O)[O-])c1`, the growth inhibition was 7%.

Consider `O=C1CSC(c2ccccc2O)N1c1ccc(-n2c(-c3ccccc3)nc3ccccc3c2=O)cc1` (stereo not given), for which the growth inhibition is -1%.

For the molecule `O=C(C[P+](c1ccccc1)(c1ccccc1)c1ccccc1)c1ccc(Br)cc1`, the growth inhibition was 53%.

Turning to `O=NN(CCCl)C(=O)Oc1ccc(OC(=O)N(CCCl)N=O)cc1`, the growth inhibition was 86% (active).

In the case of `Cc1cccc(C[N+](C)(C)CCCO)c1C`, the growth inhibition is 4%.

For `CC(C)NC(=O)OCCS(=O)c1c(Cl)c(Cl)nn1C` (stereo not given), the growth inhibition is 11%.

Take `COC1=CC(=O)[C@H]2CC(C)=CC[C@]2(C)C1=O`: the growth inhibition was 1%.

For `Oc1ccc(O)c2c(O)c3ccccc3c(O)c12`, the growth inhibition is 15%.

Take `O=[N+]([O-])c1cc(Br)cc(Br)c1O`: the growth inhibition was 18%.
